# Test results from PubChem BioAssay (NCATS).
# Inconclusive results are not listed. Entries that show only a call come without a potency. Unmarked numbers belong to inactive results. Activity calls are given as the source filed them. Unless noted, the call rests on the fitted dose curve; in most records, active means well fitted curve in the direction sought with a large enough effect; inconclusive means small, poorly fitted or top-dose-only effect, or another doubt; inactive means no such curve, though single readings can be large; an effect the other way counts as inactive or inconclusive.
# How the values were obtained:
# [1] = target: Aldehyde dehydrogenase, mitochondrial (Homo sapiens) (UniProt P05091); assay: qHTS for Inhibitors of the Aldehyde Dehydrogenase Family (ALDH2) Validation screens (AID 2061302; active means well fitted inhibition curve with a large enough effect; title and protocol of this record describe different tests)
# [2] = target: Retinaldehyde dehydrogenase 3 (Homo sapiens) (UniProt P47895); assay: qHTS for Inhibitors of the Aldehyde Dehydrogenase Family (ALDH1A3) Validation screen (AID 2061312); further: nearly all actives have a fitted effect of over 45% in size
# [3] = BET inhibitor-based combinations targeting novel dependencies in MECOM-rearranged (r) AML: OCI-AML3 cell line (AID 2202232); conditions: Potency: OCI-AML3 viability; further: nearly all actives have a fitted effect of over 35% in size; further: potency means the concentration at half of the fitted maximal effect
# How it was run: (§1)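 Luminescent ATP readout (CellTiter-Glo) after 48 hr drug exposure gives viability. Curves span 11 concentrations and are normalized to DMSO and empty wells. Activity is reported as area under the curve and its Z-transform within each cell line.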
# [4] = BET inhibitor-based combinations targeting novel dependencies in MECOM-rearranged (r) AML: MV-4-11 cell line (AID 2202233); further: potency means the concentration at half of the fitted maximal effect; nearly all actives have a fitted effect of over 45% in size
# How it was run: (§2)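 Luminescent ATP readout (CellTiter-Glo, 15 min at room temperature) after 48 hr drug exposure gave viability. Dose-response curves, normalized to DMSO and empty-well controls, were summarized as area under the curve and its mean-centred Z-score.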
# [5] = BET inhibitor-based combinations targeting novel dependencies in MECOM-rearranged (r) AML: HNT-34 cell line (AID 2202234); further: nearly all actives have a fitted effect of over 35% in size; further: potency means the concentration at half of the fitted maximal effect
# How it was run: as §2
# [6] = BET inhibitor-based combinations targeting novel dependencies in MECOM-rearranged (r) AML: SET-2 cell line (AID 2202231); conditions: SET-2 AML cells viability, CellTiter-Glo luminescence, 48 h; viability: hits give low values, series mostly up to about 46 µM; further: nearly all actives have a fitted effect of over 35% in size
# How it was run: as §1
# [7] = BET inhibitor-based combinations targeting novel dependencies in MECOM-rearranged (r) AML: AML-191 cell line (AID 2202236; further: nearly all actives have a fitted effect of over 35% in size)
# How it was run: as §1
# [8] = BET inhibitor-based combinations targeting novel dependencies in MECOM-rearranged (r) AML: AML-194 cell line (AID 2202237; further: nearly all actives have a fitted effect of over 40% in size)
# How it was run: as §1
structure (smiles),measurement,setting,value
CC(C)NC[C@H](O)c1ccc(O)c(O)c1,Potency,[1],inactive
same,Potency,[2],inactive
O=C(O)C1CN(CCCP(=O)(O)O)CCN1 (centres undefined),Potency,[1],inactive
same,Potency,[2],inactive
COc1cc(-c2coc3cc(OCc4ccccc4)c(OC)c(O)c3c2=O)cc(O)c1OC,Potency,[1],inactive
C[N+](C)(C)CCOP(=O)(O)OP(=O)([O-])OC[C@H]1O[C@@H](n2ccc(N)nc2=O)[C@H](O)[C@@H]1O,Potency,[1],inactive
same,Potency,[2],inactive
CC(=O)[C@@]1(O)CC[C@H]2[C@@H]3CCC4=CC(=O)CC[C@]4(C)[C@H]3CC[C@@]21C,Potency,[1],inactive
same,Potency,[2],inactive
NC(N)=NCCCCN=C(N)N,Potency,[1],inactive
same,Potency,[2],inactive
Cc1ccc(Cl)c(Nc2ccccc2C(=O)O)c1Cl,Potency,[1],inactive
same,Potency,[2],inactive
O=C1NC(O)=NC1(c1ccccc1)c1ccccc1,Potency,[1],inactive
same,Potency,[2],inactive
O=C1CC2(CCCC2)CC(=O)N1CCCCN1CCN(c2ncccn2)CC1,Potency,[1],inactive
same,Potency,[2],inactive
O=C1NCC2(CCN(CCc3ccccc3)CC2)O1,Potency,[1],inactive
same,Potency,[2],inactive
Cc1nc2c([nH]1)c(=O)n(C)c(=O)n2Cc1ccco1,Potency,[1],inactive
same,Potency,[2],inactive
OC(CCN1CCCCC1)(c1ccccc1)C1CCCCC1 (centres undefined),Potency,[1],inactive
same,Potency,[2],inactive
COc1cc2c(cc1O)CC[C@@H]1[C@@H]2CC[C@]2(C)[C@@H](O)CC[C@@H]12,Potency,[1],inactive
same,Potency,[2],inactive
CCN(CC)CCOC(=O)C1(C2CCCCC2)CCCCC1,Potency,[1],inactive
same,Potency,[2],inactive
NC(N)=[N+]1CCc2ccccc2C1,Potency,[1],inactive
same,Potency,[2],inactive
COc1ccc(C(=O)/C(Cc2cc(OC)c(OC)c(OC)c2)=C(\C(=O)O)c2ccc3c(c2)OCO3)cc1,Potency,[1],inactive
same,Potency,[2],inactive
O=C1CCC(c2ccc(-n3ccnc3)cc2)=NN1,Potency,[1],inactive
same,Potency,[2],inactive
CN1CCN(c2nc3cc(C(F)(F)F)ccc3n3cccc23)CC1,Potency,[1],inactive
same,Potency,[2],inactive
CNCCC(Oc1ccc(C(F)(F)F)cc1)c1ccccc1 (centres undefined),Potency,[1],inactive
same,Potency,[2],inactive
COc1cc(OC)c(/C=C2/C(=O)Nc3ccccc32)c(OC)c1,Potency,[1],inactive
same,Potency,[2],inactive
CC(C)NC[C@H](O)COc1cccc2ccccc12,Potency,[1],inactive
same,Potency,[2],inactive
C[C@@H]1C(=O)NC2=Nc3cccc(Cl)c3CN21,Potency,[1],inactive
same,Potency,[2],inactive
NC(N)=NCCC[C@H](N)C(=O)O,Potency,[1],inactive
same,Potency,[2],inactive
Cc1cn([C@H]2CC(N=[N+]=[N-])[C@@H](CO)O2)c(=O)[nH]c1=O (some centres undefined),Potency,[1],inactive
same,Potency,[2],inactive
CCn1cc(C(=O)O)c(=O)c2ccc(C)nc21,Potency,[1],inactive
same,Potency,[2],inactive
CCN(CC)CC#CCOC(=O)C(O)(c1ccccc1)C1CCCCC1 (centres undefined),Potency,[1],inactive
same,Potency,[2],inactive
CCC(CO)Nc1nc(NCc2ccccc2)c2ncn(C(C)C)c2n1 (centres undefined),Potency,[1],inactive
same,Potency,[2],inactive
O=Nc1c(-c2c(O)[nH]c3ccccc23)[nH]c2ccccc12,Potency,[1],inactive
same,Potency,[2],inactive
CC(C)OC(=O)C(C)(C)Oc1ccc(C(=O)c2ccc(Cl)cc2)cc1,Potency,[1],inactive
same,Potency,[2],inactive
NC(=O)N1c2ccccc2C=Cc2ccccc21,Potency,[1],inactive
same,Potency,[2],inactive
O=C(O)/C=C/c1cnc[nH]1,Potency,[1],inactive
same,Potency,[2],inactive
NC(=O)c1ccccc1,Potency,[1],inactive
same,Potency,[2],inactive
O=C1NC(=O)C(c2ccccc2)(c2ccccc2)N1,Potency,[1],inactive
same,Potency,[2],inactive
C[C@H](NC(CCc1ccccc1)C(=O)O)C(=O)N1CCC[C@H]1C(=O)O (some centres undefined),Potency,[1],inactive
same,Potency,[2],inactive
CC(=O)[C@H]1CC[C@H]2[C@@H]3CCC4=CC(=O)CC[C@]4(C)[C@H]3CC[C@]12C,Potency,[1],inactive
same,Potency,[2],inactive
CCC(=O)c1ccc2c(c1)N(CCCN(C)C)c1ccccc1S2,Potency,[1],inactive
same,Potency,[2],inactive
CC1=C(CC(=O)O)c2cc(F)ccc2/C1=C\c1ccc(S(C)(=O)=O)cc1,Potency,[1],inactive
same,Potency,[2],inactive
COc1ccc(CN(CCN(C)C)c2ccccn2)cc1,Potency,[1],inactive
same,Potency,[2],inactive
c1ccc2c(c1)CCCC2C1=NCCN1 (centres undefined),Potency,[1],inactive
same,Potency,[2],inactive
CN(C)CC[C@@H](c1ccc(Br)cc1)c1ccccn1,Potency,[1],inactive
same,Potency,[2],inactive
Cc1cn([C@H]2C=C[C@@H](CO)O2)c(=O)[nH]c1=O,Potency,[1],inactive
same,Potency,[2],inactive
Nc1nc(OCC2CCCCC2)c2[nH]cnc2n1,Potency,[1],inactive
same,Potency,[2],inactive
CC(C)NCC(O)c1cc(O)cc(O)c1 (centres undefined),Potency,[1],inactive
same,Potency,[2],inactive
O=C1c2ccccc2-c2n[nH]c3cccc1c23,Potency,[1],inactive
same,Potency,[2],inactive
same,Potency,[3],4.68 µM (active)
same,Potency,[4],3.32 µM (active)
same,Potency,[5],13.2 µM (active)
COc1nc(C)nc(Cl)c1NC1=NCCN1,Potency,[1],inactive
same,Potency,[2],inactive
same,viability,[6],107%
same,Potency,[3],inactive
same,Potency,[5],inactive
same,Potency,[7],inactive
same,Potency,[8],inactive
CC(C)NCC(O)COc1cccc2ccccc12 (centres undefined),Potency,[1],inactive
same,Potency,[2],inactive
